KLK7 zymogen act: activates the human kallikrein-7 zymogen. P49862. activation, % at 7 µM. purified proKLK7, EDANS-DABCYL substrate fluorescence; 100% is mature enzyme control, 0% vehicle. actives 0.9% (n = 370,000);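 active = activation above the mean of all tested compounds plus 3 SD, computed per campaign excluding outliers beyond control limits, cut at about 13% in these data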
FAS TE block: FAS thioesterase (human) inhibition. inhibition, % at 15 µM. recombinant FAS-TE, OMFH fluorogenic substrate, fluorescence endpoint. actives 0.67% (n = 360,000);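 active = compounds whose normalised, plate-corrected inhibition of enzyme fluorescence in the single-dose primary screen is 50% or more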;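 note: 0% = DMSO with enzyme and 100% = substrate without enzyme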
GRIN3A LBD mod: modulators (binders) of human NR3A ligand-binding domain | NR3A LBD differential scanning fluorimetry, Tm shift; 0% = protein alone, 100% = glycine-bound protein | Tm shift relative to glycine control, % at 25 µM | actives 2.5% (n = 340,000) | AID 1259313;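 active = melting temperature shift of at least 10% of the positive control shift, at one fixed dose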
ADAM10 inh: inhibits human ADAM10; actives 0.62% (n = 370,000); AID 720582; recombinant ADAM10, EDANS/DABCYL FRET peptide cleavage, 3 h; inhibition, % at 7 µM;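 active = inhibition above a per-campaign cutoff equal to the mean of compounds falling between control-based bounds plus 3 SD, cut at about 20% in these data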;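 note: 0% = DMSO wells while the 100% control is not disclosed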
ADAM17 inh: inhibits human ADAM17; P78536; recombinant ADAM17, EDANS/DABCYL FRET peptide cleavage; inhibition, % at 6.95 µM; actives 0.83% (n = 370,000);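 active = inhibition above the mean of compounds lying between control limits plus 3 SD, set per campaign, cut at about 8.5% in these data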;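 note: 0% = DMSO-only wells as the low control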
ADAM10 confirm: human ADAM10 inhibition, confirmation. inhibition, % at 6.95 µM. actives 1% (n = 2,100). shares compounds with ADAM10 inh. AID 743208. ADAM10 QFRET peptide cleavage, EDANS fluorescence;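 active = inhibition above about 20% chosen separately for each screening run, limit read from the data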;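 note: 0% = DMSO wells and 100% = marimastat wells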
ADAM17 counter: ADAM17 inhibition, counter-screen for ADAM10 exosite hits. shares compounds with ADAM10 inh. ADAM17 QFRET peptide cleavage, EDANS fluorescence. inhibition, % at 6.95 µM. actives 0.5% (n = 2,100);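 active = mean triplicate inhibition above the solvent-only control wells' mean plus 3 SD, cut at about 12% in these data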;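 note: 0% = DMSO wells and 100% = marimastat wells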
ADAM10 counter: inhibits human ADAM10 in ADAM17 exosite counter-screen; shares compounds with ADAM17 inh; AID 743256; actives 47% (n = 2,900); recombinant ADAM10, EDANS/DABCYL FRET peptide cleavage, 3 h; inhibition, % at 6.95 µM;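 active = mean inhibition over the triplicate runs exceeds the activity threshold set in the earlier primary screen, cut at about 20% in these data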;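 note: 0% = DMSO wells and 100% = marimastat wells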
ADAM17 confirm: human ADAM17 inhibition, confirmation | shares compounds with ADAM17 inh | recombinant ADAM17, EDANS/DABCYL QFRET peptide cleavage | inhibition, % at 6.95 µM | actives 65% (n = 2,900) | AID 743257;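 active = mean inhibition across replicates above the hit cutoff set in the primary screen, cut at about 8.5% in these data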;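 note: 0% = DMSO wells and 100% = marimastat wells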
* marks the source's active call; other numbers are inactive results; / = no result shown. Hits are enriched below; roughly 4.6% of the tested compounds scored in any of these assays.

SMILES	KLK7 zymogen act	FAS TE block	GRIN3A LBD mod	ADAM10 inh	ADAM17 inh	ADAM10 confirm	ADAM17 counter	ADAM10 counter	ADAM17 confirm
C=CCN1[C@H](C#N)[C@@H](c2ccccc2)[C@H]1CO	0	/	/	-5	-3	/	/	/	/
O=C(NCc1cc(C(F)(F)F)cc(C(F)(F)F)c1)C1CC(c2ccccc2C(F)(F)F)=NO1 (stereo not given)	0	/	-16	31*	17*	0	0	49*	25*
Cc1cccc(NS(=O)(=O)c2cc(C(=O)NCCC3=CCCCC3)ccc2Cl)c1	0	27	7	21*	8.7*	6	2	21*	12*
NC(=S)n1[nH]c(-c2ccc([N+](=O)[O-])cc2)c(N=Nc2ccccc2[N+](=O)[O-])c1=O	0	23	-2	-1	1	/	/	/	/
CCCCCCCCN1C(=O)[C@H](CC(=O)NCc2ccc(OC)c(OC)c2)C[C@@]2(C(=O)OC)CC(C)(C)CC=C12	0	/	/	24*	8.7*	7	3	32*	15*
C/C(=N\N=C(/N)SC1CC(=O)N(c2ccccc2)C1=O)c1cccs1 (stereo not given)	0	-1	-2	22*	8.6*	2	0	15	12*
COC(=O)[C@]1(C)N[C@H](CN(C)C(=O)Nc2ccc(C(F)(F)F)cc2)[C@@H]2C(=O)N(C)C(=O)[C@@H]21	0	-8	0	-7	0	/	/	/	/
Cc1ccc(NC(=O)CN(C)CC(=O)Nc2ccccc2C#N)cc1	1	-3	0	2	-2	/	/	/	/
Cc1cc(-c2n[nH]c(=S)n2/N=C/c2ccccc2[N+](=O)[O-])n[nH]1	0	-8	2	21*	11*	-1	0	0	4
Cc1ccc(C(=O)N2CC(=O)Nc3ccc(F)cc3C2c2ccccc2)cc1[N+](=O)[O-] (stereo not given)	0	25	-1	-6	-3	/	/	/	/
C=CCNC(=S)Nc1ccc(C)c(S(=O)(=O)N2CCCCC2)c1	0	6	-2	2	-4	/	/	/	/
CCc1ccc(NC(=O)CO/N=C(\C)c2cc3ccccc3o2)cc1	-1	22	-8	24*	13*	6	2	18	13*
COc1ccc(NC(=O)Nc2ccc3c(c2)C(=O)N([C@H](C)CO)C[C@H](C)[C@@H](CN(C)S(=O)(=O)c2cccs2)O3)cc1	0	-1	-3	21*	16*	3	0	14	10*
CC1CCCCC1C(=O)N1CCC(Oc2cccnc2)CC1 (stereo not given)	-1	/	/	-5	-5	/	/	/	/
Cc1ccc(SCCNC(=O)c2ccc(C)c(S(=O)(=O)Nc3cccc(C)c3)c2)cc1	0	30	7	27*	12*	7	3	30*	17*
COc1ccc(CN2C(=O)[C@H]3Cc4c([nH]c5ccccc45)C(C)(C)N3C2=O)cc1	1	16	-3	22*	8.9*	4	1	30*	17*
COc1ccc(-c2nnc(N(C)C(=O)C3CCCO3)s2)cc1 (stereo not given)	2	-4	0	3	-2	/	/	/	/
COC(=O)CN(Cc1cn(Cc2ccccc2)nn1)S(=O)(=O)c1ccccc1Br	1	/	/	5	3	/	/	/	/
C/C(=N\N=C(/N)SC1CC(=O)N(c2ccc(Br)cc2)C1=O)c1cccs1 (stereo not given)	0	24	12*	24*	12*	5	2	20	20*
O=C(Nc1ccc(C(F)(F)F)cc1[N+](=O)[O-])O[C@H]1[C@H](Cc2ccccc2)NS(=O)(=O)[C@H]2C[C@@H]3C=C[C@]12O3	0	35	-5	29*	14*	3	0	11	5
CC(Oc1ccc(Cl)cc1Cl)C(=O)Nc1cccc(O)c1 (stereo not given)	0	1	0	-5	-1	/	/	/	/
COc1ccc(NC(=S)Nc2cc(-c3ccccc3)[nH]n2)cc1Cl	0	26	34*	32*	19*	12	3	36*	22*
CNc1ccc(-c2cccc(C(C)=O)c2)cn1	-1	-2	/	-32	-14	/	/	/	/
Clc1ccc(C2[C@H]3CN(Cc4ccc(-c5ccccc5)cc4)[C@H](c4ccccc4)C34CC2(c2ccccc2)C4)cn1 (stereo not given in full)	0	/	0	3	1	/	/	/	/
O=S(=O)(c1ccccc1)N1CCn2c(nc3ccccc32)C1	0	-7	-5	-5	0	/	/	/	/
SMILES	KLK7 zymogen act	FAS TE block	GRIN3A LBD mod	ADAM10 inh	ADAM17 inh	ADAM10 confirm	ADAM17 counter	ADAM10 counter	ADAM17 confirm
CN(C)c1ccc(C(CNS(=O)(=O)c2ccc(F)c(F)c2)c2c[nH]c3ccccc23)cc1 (stereo not given)	-1	36	23*	40*	14*	13	4	55*	31*
COc1cc(F)ccc1Oc1cccc2c1S(=O)(=O)N(C1CC1)C[C@@H](COCc1ccccc1)O2	2	/	/	29*	11*	4	1	27*	17*
CCn1c(SCc2c(F)cccc2F)nc2sc3c(c2c1=O)CCCC3	0	/	/	-3	0	/	/	/	/
COc1ccc(-c2n[nH]c(C)c2-c2cnn(-c3ccccc3)c2)c(O)c1C	-1	23	24*	32*	15*	12	5	27*	16*
C[C@H](O)[C@@H]1CN2CCc3c([nH]c4c(-c5ccccc5)cccc34)[C@@H]2C[C@@H]1N(C)C(=O)NC1CCCCC1	1	/	/	-44	-9	/	/	/	/
N#CCSc1ccc(S(=O)(=O)N2CCOCC2)cn1	1	-7	4	-17	-5	/	/	/	/
CCn1c(Cn2nnc(-c3ccccc3)n2)nnc1SCc1ccc(Cl)c(Cl)c1	0	19	-12	26*	9.1*	8	2	32*	18*
CCCCn1c(SCC(=O)Nc2cccc(OC)c2)nc2ccc(N3CCOCC3)cc2c1=O	12	11	-2	-89	-22	/	/	/	/
Cc1ccsc1/C=N/n1c(-c2cc(-c3ccccc3)n[nH]2)n[nH]c1=S	0	10	1	3	-1	/	/	/	/
